Experimental data as given in the supplement of paper PMC11732987, “Enantioselective OTUD7B fragment discovery through chemoproteomics screening and high-throughput optimisation” (Communications Chemistry, 2025).

How the values were obtained:
Assay in all cases: log2 ratio of Biotin-Ahx-Ub-VS probe labelling (fragment/DMSO); higher = less target engagement (more negative = stronger competition), active = hit call of the paper (q ≤ 0.05, log2 ratio ≤ -1)
Conditions in all cases: compound concentration: 200 uM; treatment time: 3 h
[1] = molecular target: USP34 (UniProt Q70CQ2)
USP34, sequence (Q70CQ2 whole entry, the tested form may be a part): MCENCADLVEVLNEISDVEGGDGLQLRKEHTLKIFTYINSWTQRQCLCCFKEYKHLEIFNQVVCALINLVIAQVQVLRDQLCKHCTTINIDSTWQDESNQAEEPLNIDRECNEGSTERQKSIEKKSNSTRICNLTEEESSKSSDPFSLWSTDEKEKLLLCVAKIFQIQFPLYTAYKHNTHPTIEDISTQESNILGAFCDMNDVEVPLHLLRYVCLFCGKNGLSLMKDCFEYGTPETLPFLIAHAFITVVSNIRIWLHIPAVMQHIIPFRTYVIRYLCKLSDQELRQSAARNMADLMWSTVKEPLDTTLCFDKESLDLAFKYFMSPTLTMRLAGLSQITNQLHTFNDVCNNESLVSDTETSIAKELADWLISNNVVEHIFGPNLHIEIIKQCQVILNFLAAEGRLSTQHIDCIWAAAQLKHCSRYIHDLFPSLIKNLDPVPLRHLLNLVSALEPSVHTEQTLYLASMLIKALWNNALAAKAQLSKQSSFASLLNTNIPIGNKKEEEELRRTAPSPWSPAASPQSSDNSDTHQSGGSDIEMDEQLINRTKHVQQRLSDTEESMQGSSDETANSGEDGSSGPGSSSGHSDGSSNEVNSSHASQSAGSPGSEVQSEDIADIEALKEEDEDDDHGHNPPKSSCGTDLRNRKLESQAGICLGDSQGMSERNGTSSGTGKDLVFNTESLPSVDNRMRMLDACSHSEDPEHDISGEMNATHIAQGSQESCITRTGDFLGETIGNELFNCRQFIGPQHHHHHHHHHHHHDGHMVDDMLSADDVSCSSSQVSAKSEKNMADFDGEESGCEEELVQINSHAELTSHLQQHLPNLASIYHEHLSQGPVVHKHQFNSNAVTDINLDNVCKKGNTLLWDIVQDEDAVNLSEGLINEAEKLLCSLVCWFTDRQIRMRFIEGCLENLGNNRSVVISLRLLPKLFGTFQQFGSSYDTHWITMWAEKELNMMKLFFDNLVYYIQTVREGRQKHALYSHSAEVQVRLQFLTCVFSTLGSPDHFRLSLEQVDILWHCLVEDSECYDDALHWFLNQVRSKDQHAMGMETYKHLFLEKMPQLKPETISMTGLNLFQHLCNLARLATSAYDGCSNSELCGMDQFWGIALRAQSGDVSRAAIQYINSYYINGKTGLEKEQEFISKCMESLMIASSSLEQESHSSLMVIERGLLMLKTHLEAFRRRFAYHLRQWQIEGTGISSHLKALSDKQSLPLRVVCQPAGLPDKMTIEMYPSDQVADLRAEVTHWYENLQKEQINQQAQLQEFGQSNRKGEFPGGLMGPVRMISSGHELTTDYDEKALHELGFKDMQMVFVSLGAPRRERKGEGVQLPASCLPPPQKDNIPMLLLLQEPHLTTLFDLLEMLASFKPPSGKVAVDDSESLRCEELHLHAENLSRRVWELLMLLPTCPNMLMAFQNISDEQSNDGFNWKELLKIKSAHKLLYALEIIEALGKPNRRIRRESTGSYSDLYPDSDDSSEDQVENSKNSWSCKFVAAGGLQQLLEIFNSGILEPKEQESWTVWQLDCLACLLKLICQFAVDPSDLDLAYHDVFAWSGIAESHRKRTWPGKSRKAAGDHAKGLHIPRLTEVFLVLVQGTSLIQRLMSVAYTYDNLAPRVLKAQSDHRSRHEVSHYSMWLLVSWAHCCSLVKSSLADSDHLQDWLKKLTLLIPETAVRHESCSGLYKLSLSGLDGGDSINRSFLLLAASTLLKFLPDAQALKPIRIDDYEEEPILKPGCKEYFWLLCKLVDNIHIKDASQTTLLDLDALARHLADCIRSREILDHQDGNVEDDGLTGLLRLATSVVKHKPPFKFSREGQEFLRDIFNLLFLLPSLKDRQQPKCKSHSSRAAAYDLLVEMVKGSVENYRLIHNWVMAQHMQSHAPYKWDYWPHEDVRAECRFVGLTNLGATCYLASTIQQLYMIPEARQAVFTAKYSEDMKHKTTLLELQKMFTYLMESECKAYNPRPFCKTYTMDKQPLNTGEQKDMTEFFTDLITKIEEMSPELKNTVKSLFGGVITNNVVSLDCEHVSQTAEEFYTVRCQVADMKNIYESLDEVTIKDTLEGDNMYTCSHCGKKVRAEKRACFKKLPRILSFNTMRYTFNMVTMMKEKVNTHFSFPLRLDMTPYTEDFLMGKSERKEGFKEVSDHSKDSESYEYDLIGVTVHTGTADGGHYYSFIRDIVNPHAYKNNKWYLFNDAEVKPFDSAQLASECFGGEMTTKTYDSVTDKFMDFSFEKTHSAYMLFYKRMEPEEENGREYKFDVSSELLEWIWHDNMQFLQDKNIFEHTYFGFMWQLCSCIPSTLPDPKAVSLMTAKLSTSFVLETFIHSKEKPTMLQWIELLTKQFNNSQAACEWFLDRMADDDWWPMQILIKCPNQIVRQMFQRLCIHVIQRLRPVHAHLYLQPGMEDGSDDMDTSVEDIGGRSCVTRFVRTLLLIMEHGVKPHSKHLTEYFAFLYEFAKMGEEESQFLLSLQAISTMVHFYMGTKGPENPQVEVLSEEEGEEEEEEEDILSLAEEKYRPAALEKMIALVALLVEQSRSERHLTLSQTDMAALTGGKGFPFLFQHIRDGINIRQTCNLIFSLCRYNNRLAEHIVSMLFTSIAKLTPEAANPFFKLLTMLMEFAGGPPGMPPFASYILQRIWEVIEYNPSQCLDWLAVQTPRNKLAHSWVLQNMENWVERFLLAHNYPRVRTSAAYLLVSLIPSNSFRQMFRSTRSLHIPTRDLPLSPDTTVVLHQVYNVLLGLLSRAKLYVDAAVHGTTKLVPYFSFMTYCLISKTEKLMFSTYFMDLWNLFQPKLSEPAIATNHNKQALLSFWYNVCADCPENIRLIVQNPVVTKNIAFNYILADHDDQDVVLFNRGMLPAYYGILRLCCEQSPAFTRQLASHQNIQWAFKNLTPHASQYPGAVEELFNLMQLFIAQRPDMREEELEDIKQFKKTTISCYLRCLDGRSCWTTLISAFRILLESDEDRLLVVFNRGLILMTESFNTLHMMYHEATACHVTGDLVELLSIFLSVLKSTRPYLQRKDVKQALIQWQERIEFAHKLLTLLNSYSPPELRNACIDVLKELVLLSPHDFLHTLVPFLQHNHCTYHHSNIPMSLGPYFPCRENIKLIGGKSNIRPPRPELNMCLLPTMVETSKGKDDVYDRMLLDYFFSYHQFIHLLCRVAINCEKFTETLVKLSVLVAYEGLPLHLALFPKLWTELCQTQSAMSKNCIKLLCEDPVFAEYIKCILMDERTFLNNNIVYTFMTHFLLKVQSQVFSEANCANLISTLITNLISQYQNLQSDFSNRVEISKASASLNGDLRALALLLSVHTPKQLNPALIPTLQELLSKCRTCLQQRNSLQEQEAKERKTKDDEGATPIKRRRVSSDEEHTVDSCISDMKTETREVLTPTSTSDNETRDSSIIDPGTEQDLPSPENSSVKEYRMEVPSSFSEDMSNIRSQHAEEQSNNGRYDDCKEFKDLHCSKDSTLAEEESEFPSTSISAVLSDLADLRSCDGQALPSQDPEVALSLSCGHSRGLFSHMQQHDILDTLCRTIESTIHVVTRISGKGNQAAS
In short: (§1)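 The table lists average log2 ratios of fragment over vehicle, from an unpaired t-test on global-median-normalised Spectronaut label-free quantities. Proteins with ≥2 unique peptides were used. Samples were HEK293T lysate (495 µg) treated in triplicate with fragment at 200 µM or vehicle for 3 h, then with Biotin-Ahx-Ub-VS (0.5 µM final) for 1 h, with labelled DUBs NeutrAvidin-enriched and run by diaPASEF LC-MS/MS.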

[2] = molecular target: T1, USP36 (UniProt Q9P275)
T1 sequence (whole entry): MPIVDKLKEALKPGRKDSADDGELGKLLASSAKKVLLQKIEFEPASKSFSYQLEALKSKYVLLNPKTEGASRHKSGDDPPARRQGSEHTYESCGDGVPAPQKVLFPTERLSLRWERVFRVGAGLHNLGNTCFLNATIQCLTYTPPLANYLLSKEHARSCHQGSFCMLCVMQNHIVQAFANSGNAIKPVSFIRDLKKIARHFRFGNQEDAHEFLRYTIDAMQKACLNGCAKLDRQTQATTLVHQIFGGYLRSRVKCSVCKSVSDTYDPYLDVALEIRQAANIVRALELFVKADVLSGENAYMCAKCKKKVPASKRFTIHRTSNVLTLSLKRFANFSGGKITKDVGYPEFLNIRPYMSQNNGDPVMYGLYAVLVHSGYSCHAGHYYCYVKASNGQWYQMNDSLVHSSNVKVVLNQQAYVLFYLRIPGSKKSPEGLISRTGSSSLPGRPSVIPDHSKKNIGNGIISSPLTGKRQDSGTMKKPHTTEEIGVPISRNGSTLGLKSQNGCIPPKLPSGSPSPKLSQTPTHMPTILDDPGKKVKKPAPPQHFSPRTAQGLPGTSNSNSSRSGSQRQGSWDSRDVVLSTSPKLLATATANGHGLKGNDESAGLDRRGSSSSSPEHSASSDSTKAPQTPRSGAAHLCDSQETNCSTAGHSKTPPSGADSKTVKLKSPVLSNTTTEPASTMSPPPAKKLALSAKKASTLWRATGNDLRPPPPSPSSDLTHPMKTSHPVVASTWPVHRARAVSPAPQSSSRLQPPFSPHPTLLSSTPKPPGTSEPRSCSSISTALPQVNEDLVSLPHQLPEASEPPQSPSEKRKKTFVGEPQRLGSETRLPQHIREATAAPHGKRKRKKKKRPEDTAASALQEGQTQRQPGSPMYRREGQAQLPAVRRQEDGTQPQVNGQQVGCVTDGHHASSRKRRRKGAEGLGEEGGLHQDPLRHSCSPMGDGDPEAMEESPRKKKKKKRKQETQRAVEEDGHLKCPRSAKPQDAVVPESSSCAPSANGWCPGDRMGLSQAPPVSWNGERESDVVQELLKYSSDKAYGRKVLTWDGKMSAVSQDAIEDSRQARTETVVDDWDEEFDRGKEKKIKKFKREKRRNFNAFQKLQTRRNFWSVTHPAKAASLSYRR
In short: as §1

[3] = molecular target: T2, USP38 (UniProt Q8NB14)
T2 sequence (whole entry): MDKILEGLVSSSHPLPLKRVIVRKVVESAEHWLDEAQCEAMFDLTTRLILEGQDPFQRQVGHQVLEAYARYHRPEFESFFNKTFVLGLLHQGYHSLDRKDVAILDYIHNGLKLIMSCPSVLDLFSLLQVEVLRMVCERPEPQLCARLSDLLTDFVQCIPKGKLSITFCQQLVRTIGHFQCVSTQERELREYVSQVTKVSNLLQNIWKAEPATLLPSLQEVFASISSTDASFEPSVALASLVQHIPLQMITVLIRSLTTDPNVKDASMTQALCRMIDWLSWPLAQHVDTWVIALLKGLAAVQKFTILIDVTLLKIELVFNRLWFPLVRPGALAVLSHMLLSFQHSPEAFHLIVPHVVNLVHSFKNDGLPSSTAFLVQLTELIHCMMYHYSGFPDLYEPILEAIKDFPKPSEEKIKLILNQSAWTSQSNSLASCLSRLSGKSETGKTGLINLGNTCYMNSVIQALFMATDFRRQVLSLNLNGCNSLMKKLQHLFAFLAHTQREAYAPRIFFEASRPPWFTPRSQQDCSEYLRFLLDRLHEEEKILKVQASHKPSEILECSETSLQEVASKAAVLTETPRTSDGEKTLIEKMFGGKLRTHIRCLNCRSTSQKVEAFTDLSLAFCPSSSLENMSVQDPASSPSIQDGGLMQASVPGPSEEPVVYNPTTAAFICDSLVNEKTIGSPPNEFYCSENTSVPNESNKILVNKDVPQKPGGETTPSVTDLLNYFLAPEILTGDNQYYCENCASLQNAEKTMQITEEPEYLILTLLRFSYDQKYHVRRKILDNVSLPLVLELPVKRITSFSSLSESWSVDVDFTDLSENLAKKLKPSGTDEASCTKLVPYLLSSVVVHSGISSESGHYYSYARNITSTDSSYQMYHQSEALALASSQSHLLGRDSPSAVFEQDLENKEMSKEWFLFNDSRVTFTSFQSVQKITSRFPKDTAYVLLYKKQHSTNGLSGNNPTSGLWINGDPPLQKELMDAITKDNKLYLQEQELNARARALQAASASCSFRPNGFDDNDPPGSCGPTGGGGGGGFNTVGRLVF
In short: as §1

[4] = molecular target: T3, USP39 (UniProt Q53GS9)
T3 sequence (whole entry): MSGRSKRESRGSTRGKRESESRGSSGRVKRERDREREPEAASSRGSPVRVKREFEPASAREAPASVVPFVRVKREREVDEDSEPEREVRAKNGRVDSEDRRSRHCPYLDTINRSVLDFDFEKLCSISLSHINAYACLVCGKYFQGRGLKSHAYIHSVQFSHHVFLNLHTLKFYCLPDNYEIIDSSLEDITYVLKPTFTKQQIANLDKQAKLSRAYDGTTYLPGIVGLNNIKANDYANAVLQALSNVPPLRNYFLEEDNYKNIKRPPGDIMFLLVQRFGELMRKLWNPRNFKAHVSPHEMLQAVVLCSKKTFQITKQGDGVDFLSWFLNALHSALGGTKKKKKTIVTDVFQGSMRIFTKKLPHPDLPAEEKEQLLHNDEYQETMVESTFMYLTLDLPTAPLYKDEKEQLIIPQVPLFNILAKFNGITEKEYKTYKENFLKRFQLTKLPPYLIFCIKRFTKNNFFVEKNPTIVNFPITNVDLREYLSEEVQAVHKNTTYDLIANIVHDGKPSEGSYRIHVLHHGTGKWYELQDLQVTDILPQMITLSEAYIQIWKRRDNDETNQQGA
In short: as §1

[5] = molecular target: T4, USP4 (UniProt Q13107)
T4 sequence (whole entry): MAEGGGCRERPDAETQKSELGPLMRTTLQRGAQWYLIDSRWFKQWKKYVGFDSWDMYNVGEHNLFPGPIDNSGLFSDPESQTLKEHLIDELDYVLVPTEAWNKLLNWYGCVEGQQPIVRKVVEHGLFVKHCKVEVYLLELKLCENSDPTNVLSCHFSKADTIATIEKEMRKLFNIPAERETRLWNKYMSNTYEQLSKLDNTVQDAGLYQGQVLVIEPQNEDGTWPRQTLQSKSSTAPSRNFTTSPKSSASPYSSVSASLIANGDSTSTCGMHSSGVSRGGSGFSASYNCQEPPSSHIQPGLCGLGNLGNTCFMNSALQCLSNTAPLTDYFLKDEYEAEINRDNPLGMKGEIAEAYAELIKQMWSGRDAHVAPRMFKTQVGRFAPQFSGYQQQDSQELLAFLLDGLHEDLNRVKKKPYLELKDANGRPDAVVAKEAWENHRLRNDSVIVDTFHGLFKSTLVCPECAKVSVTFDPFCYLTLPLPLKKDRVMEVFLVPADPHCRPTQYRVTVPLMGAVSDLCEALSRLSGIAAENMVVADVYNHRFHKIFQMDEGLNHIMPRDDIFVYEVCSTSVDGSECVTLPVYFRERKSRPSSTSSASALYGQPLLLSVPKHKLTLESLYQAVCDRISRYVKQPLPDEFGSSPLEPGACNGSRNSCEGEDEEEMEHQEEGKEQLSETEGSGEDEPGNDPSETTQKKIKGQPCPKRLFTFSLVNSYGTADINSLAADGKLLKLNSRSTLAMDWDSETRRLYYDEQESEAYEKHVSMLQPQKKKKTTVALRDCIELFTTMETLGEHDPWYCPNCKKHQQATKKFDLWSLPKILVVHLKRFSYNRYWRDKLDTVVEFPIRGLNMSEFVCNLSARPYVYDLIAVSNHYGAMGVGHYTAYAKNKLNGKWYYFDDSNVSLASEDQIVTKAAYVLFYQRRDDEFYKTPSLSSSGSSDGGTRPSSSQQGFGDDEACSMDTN
In short: as §1

Measured: log2 ratio of Biotin-Ahx-Ub-VS probe labelling

Cc1ccccc1CN(C)C(=O)CCl
inactive: [1] -0.547 | [2] -0.347 | [3] -0.741 | [4] -0.049 | [5] -0.831
